KCNQ2 inh = inhibitors of rat KCNQ2 potassium channel; B-score at 10 µM; CHO-K1 KCNQ2, FluxOR thallium flux, 20 min; active compounds read low; 310,000 compounds, 1.1% hits;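 active = fluorescence ratio B-score at most minus 3 library SDs, with starting brightness B-score within 2 library SDs, cut at about -5.5 in these data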
KCNQ2 enhance = enhances the rat KCNQ2 potassium channel; B-score at 10 µM; 310,000 compounds, 0.54% hits; AID 2239; CHO-K1 KCNQ2, FluxOR thallium flux fluorescence; active compounds read high;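 active = fluorescence ratio B-score at least 3 SD of library B-scores, with initial fluorescence B-score within 3 of them, cut at about 5.3 in these data; same plate scores as AID 2156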;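 also: B-score of peak minus minimum over baseline fluorescence ratio after K+ and Tl+ stimulus; positive B-score means potentiation of KCNQ2 with more thallium influx and brighter signal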
Kir21 confirm = confirmation of mouse Kir2.1 potassium channel inhibitors. 2,300 compounds, 41% hits. Tl flux remaining, % of negative control (active compounds read low), % at 10 µM. Kir2.1-expressing cells, FluxOR thallium flux fluorescence; active compounds read low. AID 2032. shares compounds with KCNQ2 enhance;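 active = Primary-screen hit whose thallium flux fell at least 3 control SD below untreated wells in both duplicates, with normal baseline fluorescence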;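 also: 0% = blank wells without stimulus and 100% = stimulated no-compound controls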
Target sequence (P35561 whole entry, looked up): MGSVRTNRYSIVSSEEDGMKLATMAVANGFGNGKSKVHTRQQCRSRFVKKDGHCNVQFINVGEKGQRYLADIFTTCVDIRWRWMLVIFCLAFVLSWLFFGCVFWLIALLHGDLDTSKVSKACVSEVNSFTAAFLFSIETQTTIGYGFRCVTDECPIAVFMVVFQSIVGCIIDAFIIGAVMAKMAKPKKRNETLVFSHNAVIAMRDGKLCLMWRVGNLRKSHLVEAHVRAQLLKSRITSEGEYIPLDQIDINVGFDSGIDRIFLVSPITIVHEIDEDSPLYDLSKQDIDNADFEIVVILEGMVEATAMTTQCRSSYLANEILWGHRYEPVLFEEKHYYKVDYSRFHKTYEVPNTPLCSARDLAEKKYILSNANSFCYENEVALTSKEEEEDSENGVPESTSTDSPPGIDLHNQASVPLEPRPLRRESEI
HEK293 ctr = alters thallium flux in parental HEK293 cells, Kir2.1 counter-screen | shares compounds with KCNQ2 enhance | FluxOR signal as % of negative control (100 = no effect), % at 10 µM | FluxOR thallium flux fluorescence; 0% = unstimulated blank wells | 2,300 compounds, 19% hits | AID 2105;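 active = dye signal at least 3 control SD above or below untreated wells in both duplicates, raw fluorescence within 3, either direction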;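 also: percent is based on the flux ratio of peak minus minimum fluorescence over baseline F0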
CHO-K1 Tl ctr = counter-screen for KCNQ2 potentiators: effect in parental CHO-K1 cells; shares compounds with KCNQ2 enhance; FluxOR thallium flux fluorescence; zero = vehicle mean+3SD, 100% = vehicle-minus-blank window; activity increase over 3SD of controls, % at 10 µM; 1,200 compounds, 43% hits; AID 2282;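 active = signal rise of at least 3 SD above the untreated control mean, in both duplicate wells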;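 also: counter screen of KCNQ2 potentiator hits so any rise reflects channel-independent effects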
KCNQ1 pot spec = tests whether KCNQ2 potentiators also act on human KCNQ1; shares compounds with KCNQ2 enhance; CHO KCNQ1 stable, FluxOR thallium flux fluorescence; beyond 3SD, as % of vehicle-control signal; activation over 3SD threshold, % at 10 µM; 1,200 compounds, 28% hits;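 active = fluorescence ratio rise of at least 3 SD of vehicle wells above their mean, in both replicate wells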;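 also: 0% = vehicle mean plus 3 SD and 100% = vehicle minus unstimulated blank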
KCNQ2 pot conf = confirmation of rat KCNQ2 potassium channel potentiators; shares compounds with KCNQ2 enhance; CHO-KCNQ2 cells, FluxOR thallium flux fluorescence; potentiation, less the hit threshold, % at 10 µM; 1,200 compounds, 68% hits;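 active = fluorescence ratio rising 3 SD or more over the vehicle control mean in both replicates, plus primary screen hit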;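 also: peak minus minimum thallium fluorescence divided by baseline after K/Tl stimulus; 0% = vehicle mean plus 3 SD and 100% = vehicle minus unstimulated blank difference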
Kir2-1 sel = tests whether KCNQ2 potentiators also affect mouse Kir2.1; shares compounds with KCNQ2 enhance; HEK293 Kir2.1, FluxOR thallium flux fluorescence; activity over 3SD threshold, % at 10 µM; 1,200 compounds, 2% hits; AID 2345;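 active = fluorescence ratio rise of at least 3 SD above the vehicle-control mean, seen in both replicates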;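 also: 0% = vehicle mean plus 3 SD and 100% = vehicle minus no-stimulus blank window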
KCNQ2 W236L MoA = KCNQ2 potentiators acting on retigabine-insensitive rat KCNQ2 W236L mutant | AID 2558 | CHO KCNQ2-W236L, automated patch clamp current | 940 compounds, 10% hits | shares compounds with KCNQ2 enhance | current increase over 3SD of negative controls (%), active compounds read high, % at 25 µM;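 active = current increase at least 3 SD of the untreated controls above them in both duplicate recordings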
Active calls of the source: *; i = inactive; x = not tested or not shown. In the library only some 1.6% were active in any assay of this set; here they are far more common.

SMILES | KCNQ2 inh | KCNQ2 enhance | Kir21 confirm | HEK293 ctr | others
CC(C)Cc1nnc(NC(=O)CCC(=O)N2CCN(Cc3ccc(Cl)cc3)CC2)s1 | i | 0.92 | x | x
CCC(C)c1ccccc1NC(=S)NC(=O)c1ccco1 (stereo not given) | i | 12* | i | 383%* | CHO-K1 Tl ctr=-7;KCNQ1 pot spec=68*;KCNQ2 pot conf=48*;Kir2-1 sel=-16;KCNQ2 W236L MoA=i
COc1ccc(Nc2ncnc3ccc(C)cc23)cc1 | i | 1.1 | 52%* | 168%*
Cc1cccc(Oc2ccccc2NC(=O)CN2C(=O)NC3(CCCC3)C2=O)c1 | i | 4.4 | x | x
Cc1ccc(C(C)NC(=S)NC2CCCCC2)cc1C (stereo not given) | i | 25* | i | i | CHO-K1 Tl ctr=-30;KCNQ1 pot spec=8.7*;KCNQ2 pot conf=103*;Kir2-1 sel=-51;KCNQ2 W236L MoA=i
Cc1ccc(NC(=S)NC(=O)c2sc3ccccc3c2Cl)c(C(=O)O)c1 | i | 14* | i | i | CHO-K1 Tl ctr=2.0*;KCNQ1 pot spec=-15;KCNQ2 pot conf=29*;Kir2-1 sel=-20;KCNQ2 W236L MoA=i
COc1cccc(C2CC(c3ccccc3Cl)n3nc(N)nc3N2)c1 (stereo not given) | i | 0.74 | x | x
CC(NC(=O)CCc1ccccc1)c1ccc2c(c1)OCO2 (stereo not given) | i | 8.5* | i | i | CHO-K1 Tl ctr=-3;KCNQ1 pot spec=-8;KCNQ2 pot conf=45*;Kir2-1 sel=-47;KCNQ2 W236L MoA=i
Cc1ccc([N+](=O)[O-])cc1NC(=O)CN(C(=O)c1ccccc1Cl)C1CCCCC1 | i | x | x | x
OCCCNCc1ccc(N(c2ccccc2)c2ccccc2)cc1 | i | x | 23%* | i
Cn1c(N)c(N2CCCCC2)c(=O)n(CC(=O)Nc2ccc(Cl)c(Cl)c2)c1=O | i | 17* | i | i | CHO-K1 Tl ctr=-7;KCNQ1 pot spec=-15;KCNQ2 pot conf=47*;Kir2-1 sel=-35;KCNQ2 W236L MoA=i
N#CC(c1ccc(F)cc1)c1ccc(C(=O)c2ccc(F)cc2)cc1 (stereo not given) | i | x | x | x
CCOc1ccc(N2CC(C(=O)Nc3ccc(S(=O)(=O)Nc4nccs4)cc3)CC2=O)cc1 (stereo not given) | i | x | x | x
CCOC(=O)c1cccc(NC(=S)NCc2ccc(C)cc2)c1 | i | 1.1 | x | x
CCN(CCNCC(O)COc1ccccc1C(C)C)c1cccc(C)c1 (stereo not given) | i | x | 33%* | i
C=CCCC(=O)N1CCCC(C(=O)c2cccc(OC)c2)C1 (stereo not given) | i | 1.4 | x | x
COc1cccc(CC2(CO)CCCN(Cc3cc4ccccc4[nH]3)C2)c1 (stereo not given) | i | 1.3 | x | x
CN(C)N1C(N)=C(C#N)C(c2cccs2)C2=C1CC(C)(C)CC2=O (stereo not given) | i | 0.45 | x | x
O=C1NC2(CCCC2)C(=O)N1CC(=O)N(Cc1ccccc1)c1ccccc1 | i | x | x | x
Cc1cccc(Nc2nc(N)nc(CN3CCN(c4ccc(F)cc4)CC3)n2)c1 | i | 6.9* | i | i | CHO-K1 Tl ctr=44*;KCNQ1 pot spec=-7;KCNQ2 pot conf=-8;Kir2-1 sel=-40;KCNQ2 W236L MoA=i
CCN(CC)S(=O)(=O)c1cccc(C(=O)N[C@H](C(=O)NNC(=O)c2ccccc2)C(C)C)c1 | i | 8* | i | i | CHO-K1 Tl ctr=-25;KCNQ1 pot spec=0.2*;KCNQ2 pot conf=-23;Kir2-1 sel=-23
CN(C(=O)CN1CCN(c2ccccc2F)CC1)C1CCCc2ccccc21 (stereo not given) | i | x | x | x
O=C(COC(=O)CC(c1ccccc1)c1ccccc1)Nc1cccc(F)c1 | i | x | x | x
C/C(CC(=O)NC1CCCCC1)=N\NC(=O)COc1ccc(C)cc1Br | i | 1.1 | x | x
Cc1cc(C(=O)NCc2cccc(Cl)c2)c2ccccc2n1 | i | x | x | x
COc1ccc(S(=O)(=O)N(CC(=O)NCc2ccncc2)Cc2ccccc2)cc1 | i | x | x | x
Cc1cc(C)c(OCCCCNCc2ccccc2)c(Cl)c1 | i | x | 12%* | i
COCCOC(=O)C1=C(C)NC(SCC(=O)NC(C)(C)C)=C(C#N)C1c1ccco1 (stereo not given) | i | 0.1 | x | x
